High-throughput results: PubChem, National Center for Advancing Translational Sciences (NCATS)
Most compounds without a hit are left out; they make up all but 21% or so of the library.
Pf growth 48h = inhibits P. falciparum growth in the first generation, 48 h | P. falciparum luciferase growth in erythrocytes, 48 h | AID 504832 | Potency, µM (highest dose often 28.7 µM), inactives show at the top dose activity change, negative = inhibition, usual class: inhibitors | hit rate 5.9% among 310,000; note: potency is the fitted concentration of half-maximal effect; % is set by controls: 0 for no effect and ±100 for the full control effect
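Luciferase-expressing P. falciparum in infected erythrocytes (2% hematocrit, 0.1% parasitemia final) in RPMI 1640/0.5% Albumax were exposed to compound for 48 hours at 37 C, 5% CO2; growth read as luminescence.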
Pf growth 96h = P. falciparum growth inhibition at 96 hours. AID 504834. hit rate 6.9% among 320,000. P. falciparum luciferase reporter growth, 96 h. Potency, µM (doses to about 28.7 µM), without a hit: at the top dose activity change, negative = inhibition, usual class: inhibitors; note: potency is the fitted concentration of half-maximal effect; % is set by controls: 0 for no effect and ±100 for the full control effect
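Two parasite generations (96 h, 37 C, 5% CO2) of compound exposure in infected erythrocytes (0.05% parasitemia, 2% hematocrit). Luciferase-reporter P. falciparum; decreased luminescence indicates inhibited growth, aimed at apicoplast-acting delayed death.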
Shiga toxin inh = inhibitors of Shiga toxin in Vero cells; inhibition, % at 38.7 µM; hit rate 9.2% among 290,000; Vero cells, Shiga toxin protein synthesis inhibition reporter; in the data active = inhibition mostly above about 28%, no sharp cut-off; inactive = mostly below about 43%; note: 0% is about no effect
Cycloheximide cs = counter-screen hit for Shiga toxin inhibitors, cycloheximide | max response, % | cell reporter, cycloheximide protein synthesis inhibition counterscreen | hit rate 12% among 300,000; in the data active = max response mostly above about 13%, no sharp cut-off; inactive = mostly below about 14%; note: read at 38.3 µM for the half of the compounds with a filed dose; 0% is about no effect
Starred values were filed as active, the others as inactive; [ ] = dose if it differs, or a comment. Unless noted, calls come from the whole dose curve; as a rule, active = well fitted inhibition curve with a large enough effect; inconclusive = small, poorly fitted or top-dose-only effect, or another doubt; inactive = no such curve, though single readings can be large or run the other way.

For COc1ccc2c(c1)c(=O)oc1c(C)c(OC(C)C(=O)N[C@@H](Cc3c[nH]c4ccc(O)cc34)C(=O)O)ccc12 (stereo partly specified) the results were Pf growth 48h inconclusive, Pf growth 96h inconclusive, Shiga toxin inh 4 and Cycloheximide cs -3.
N#Cc1c(Nc2ccccc2)c(C=NCCN2CCOCC2)c[nH]c1=O was read as Pf growth 48h 4%, Pf growth 96h 9.3µM*, Shiga toxin inh -2 and Cycloheximide cs -2.
For O=C(NCC1COCCO1)c1cc(COc2c(F)cccc2F)on1 (stereo unspecified) the results were Pf growth 48h 12%, Pf growth 96h -19%, Shiga toxin inh 30 and Cycloheximide cs 26*.
Screening COc1ccc(S(=O)(=O)N/N=C\c2ccc3c(c2)OCO3)cc1 returned Pf growth 48h 16%, Pf growth 96h 0%, Shiga toxin inh 18 and Cycloheximide cs -1.
For CCOc1ccc(N2C(=O)CC(NCCNc3ccc([N+](=O)[O-])cn3)C2=O)cc1 (stereo unspecified) the results were Pf growth 48h 3%, Pf growth 96h 0.83µM*, Shiga toxin inh -2 and Cycloheximide cs -4.
C=CCc1cccc2cc(C(=O)NCCOC)c(=O)oc12 was read as Pf growth 48h 0%, Pf growth 96h inconclusive, Shiga toxin inh 51 and Cycloheximide cs 0.
For COc1cccc(-c2nnc(NC(=O)c3cccc(F)c3)o2)c1 the results were Pf growth 48h inconclusive, Pf growth 96h inconclusive, Shiga toxin inh -5 and Cycloheximide cs -2.
`Cc1onc(-c2ccccc2Cl)c1C(=O)NCc1ccccn1` gave Pf growth 48h -6%, Shiga toxin inh -5 and Cycloheximide cs -3.
`Cc1ccc(NC(=O)COC(=O)/C=C/c2cccs2)c(C)c1` gave Pf growth 48h 0%, Pf growth 96h 26%, Shiga toxin inh 11 and Cycloheximide cs -3.
Screening O=C(Nc1ccccc1)Nc1cccc(NC(=O)Nc2ccccc2)c1F returned Pf growth 48h 75%, Pf growth 96h 70%, Shiga toxin inh 47 and Cycloheximide cs 18*.
Screening CN1CCN(c2nc(N3CCN(CCO)CC3)nc3ccccc23)CC1 returned Pf growth 48h -1%, Pf growth 96h inconclusive, Shiga toxin inh 8 and Cycloheximide cs -2.
Screening COc1ccc(/C=C/c2nc3ccccc3n2Cc2ccc(OC)c(OC)c2)cc1 returned Pf growth 48h 0%, Pf growth 96h -85%, Shiga toxin inh 57* and Cycloheximide cs 70*.
`COc1ccc2[nH]c(=O)c(CN(Cc3cccs3)C(=S)Nc3ccccc3)cc2c1` gave Pf growth 48h inconclusive, Pf growth 96h 4.7µM*, Shiga toxin inh 13 and Cycloheximide cs -1.
CCOc1cccc(C(=O)Nc2cccc(-c3nnc(-c4ccccc4)o3)c2)c1 was read as Pf growth 96h 31%, Shiga toxin inh 15 and Cycloheximide cs 29.
COc1cc(O)c(C(CCN2CCCC2)c2ccc3c(c2)OCO3)c(OC)c1 (stereo unspecified) was read as Pf growth 48h 2.9µM*, Pf growth 96h 2.9µM*, Shiga toxin inh -5 and Cycloheximide cs 6.
CC1CN(S(=O)(=O)c2cccc(-c3cn4cccnc4n3)c2)CC(C)O1 (stereo unspecified) was read as Pf growth 48h 7.4µM*, Pf growth 96h 4%, Shiga toxin inh -13 and Cycloheximide cs 7.
For CCCCC(=O)Oc1ccccc1C(=O)O the results were Shiga toxin inh -3 and Cycloheximide cs -2.
Cc1c(/C=N/Nc2ccc(C(=O)O)cc2)c2ccccc2n1C was read as Pf growth 48h 173%, Pf growth 96h 123%, Shiga toxin inh 14 and Cycloheximide cs 42*.
For COc1ccc(CCN(Cc2ccccn2)C(=S)Nc2ccccc2Cl)cc1OC the results were Pf growth 48h inconclusive, Pf growth 96h 13µM*, Shiga toxin inh 21 and Cycloheximide cs -6.
`COc1ccc(CCNC(=O)c2nn(C)c3c2CS(=O)(=O)c2ccccc2-3)c(OC)c1` gave Pf growth 48h -18%, Pf growth 96h inconclusive, Shiga toxin inh -2 and Cycloheximide cs -1.
For CCCCCNC1=CC(=O)CC(c2ccccc2)C1 (stereo unspecified) the results were Pf growth 48h inconclusive, Pf growth 96h 0%, Shiga toxin inh -2 and Cycloheximide cs -3.
`O=C(O)CSc1nc2sc3c(c2c(=O)n1Cc1ccccc1)CCCCC3` gave Pf growth 48h 55%, Pf growth 96h 43%, Shiga toxin inh 40* and Cycloheximide cs 26*.
For CCN(CC)CCCNC(=S)N1CCN(c2nc(-c3ccc(F)cc3)cs2)CC1 the results were Pf growth 48h 9.3µM*, Pf growth 96h -20% and Cycloheximide cs -12.
`Cc1cc(=O)oc2cc(NC(=O)c3ccccc3Cl)ccc12` gave Pf growth 48h 131%, Pf growth 96h 137%, Shiga toxin inh 86* and Cycloheximide cs 40*.
For COC(=O)c1ccc2[nH]c3cccc(/C(=C/c4ccccc4)c4ccccc4)c3c2c1 the results were Pf growth 48h inconclusive, Pf growth 96h 3.7µM*, Shiga toxin inh 13 and Cycloheximide cs -3.
`Cc1ccc(C(=O)Nc2ccc3c(c2)OCCO3)o1` gave Pf growth 96h 275%, Shiga toxin inh 35 and Cycloheximide cs 31*.
`S=C(NCc1ccncc1)Nc1ccc(Cl)c(Cl)c1` gave Pf growth 48h inconclusive, Pf growth 96h inconclusive, Shiga toxin inh -10 and Cycloheximide cs -4.
CCC(=O)N1CCN(c2ccc(NC(=S)NC(=O)c3cc4ccccc4o3)cc2)CC1 was read as Pf growth 48h 16%, Pf growth 96h 2%, Shiga toxin inh 21 and Cycloheximide cs 25.
Screening COC(=O)CCC(=O)N1CCCC(N2CCN(c3cccc(C(F)(F)F)c3)CC2)C1 (stereo unspecified) returned Pf growth 48h -14%, Pf growth 96h -22%, Shiga toxin inh 1 and Cycloheximide cs 1.
Cc1ccc(NC(=O)c2ccccc2)s1 was read as Pf growth 48h -52%, Pf growth 96h 11%, Shiga toxin inh 100* and Cycloheximide cs 39*.
Cc1cc2[nH]c(=O)c(=O)[nH]c2cc1S(=O)(=O)N1CCN(c2ccccc2F)CC1 was read as Pf growth 48h inconclusive, Pf growth 96h inconclusive, Shiga toxin inh 1 and Cycloheximide cs 3.
Screening CC1(C)Cc2c(sc(NC(=O)COc3ccc(Cl)cc3Cl)c2C(N)=O)C(C)(C)N1 returned Pf growth 48h 10µM*, Pf growth 96h inconclusive, Shiga toxin inh -4 and Cycloheximide cs -1.
For CN1C(=O)NC(c2ccccc2)C2=C1CN(Cc1ccco1)C2=O (stereo unspecified) the results were Pf growth 48h 4%, Pf growth 96h 8%, Shiga toxin inh 6 and Cycloheximide cs -2.
Screening CCN1/C(=C\C=C(C(C)=O)C(C)=O)Sc2ccccc21 returned Pf growth 48h 0%, Pf growth 96h -10%, Shiga toxin inh 16 and Cycloheximide cs 19*.
`COC(=O)C1=CNC=C(C(=O)OC)C1c1ccc(Cl)cc1` gave Pf growth 48h 9.3µM*, Pf growth 96h 1%, Shiga toxin inh -11 and Cycloheximide cs -2.
For CC(C)c1ccc(CN2CCN(C(=O)CSc3nnnn3C3CC3)CC2)cc1 the results were Pf growth 48h 7.4µM* and Pf growth 96h 12µM*.
For C[C@@H](N)C(=O)O the results were Pf growth 48h 17µM* and Pf growth 96h 19%.
